Inconclusive results are not listed. Unmarked numbers belong to inactive results. Activity calls are given as the source filed them. Calls follow the shape of the dose curve; as a rule, active = well fitted cell-killing curve with a large enough effect; inconclusive = small, poorly fitted or top-dose-only effect; inactive = no such curve, though single readings can be large or run the other way.
Potency is read from the fitted curve at half-maximal effect.

This test can be described thus: qHTS of pediatric cancer cell lines to identify multiple opportunities for drug repurposing: Primary screen for SK-N-MC cells (AID 1347093). To be noted: SK-N-MC viability, CellTiter-Glo luminescence, 48 h; series mostly up to 46 µM; activity change, negative = cytotoxic: at the top concentration. An excerpt: Drug repurposing or repositioning has been offered as a strategy for drug development in oncology programs. This approach has special potential for childhood cancers and other rare or orphan diseases, where the expected return on new drug development has been a disincentive to pharmaceuticals.
In this project we exploit the poly-pharmacology of drugs to discover new indications via phenotypic screening of a panel of 19 well-characterized cell lines derived from solid tumors seen in children and adolescents. The goal is to identify approved drugs with previously unrecognized anticancer properties that has the potential to reveal new mechanisms and biological processes involved in carcinogenesis or drug resistance. We employed a titration-based paradigm (quantitative high-throughput screening or qHTS), where all compounds were tested at multiple concentrations for their effect on cell viability. Concentration-response curves (CRCs) were derived directly from the primary screen, and both potency and efficacy values were used to identify compounds with robust bioactivity profiles. We screened the NIH Chemical Genomics Center (NCGC) Pharmaceutical Collection (NPC) and Mechanism Interrogation Plate (MIPE) small molecule collections of approved and investigational compounds against these cell lines; and measured metabolically active cells after 48 hours of compound treatment as a proxy for cell viability.
Assay Submitter: Nathalia J. Martinez, National Center for Advancing Translational Sciences, National Institutes of Health, Rockville, MD, USA; email: natalia.martinez@nih.gov
[1] Shen, M et al. Quantitative high-throughput phenotypic screening of pediatric cancer cell lines identifies multiple opportunities for drug repurposing. Oncotarget 2017 Dec 19;9(4):4758-4772. PMID 29435139.
The cells were obtained from University of North Carolina (UNC), Pediatric Preclinical Testing Program (PPT), and Coriell Institute (CI).
qHTS cell viability assay:
Cells were assayed in growth media at a density of 500-1,000 cells/well. Five microliters of cells were dispensed into 1,536-well, white, solid-bottom, TC-treated plates (Greiner Bio One) using a multidrop dispenser and incubated at 37 degrees C, 5% CO2, under a humidified atmosphere for 5 hours. Twenty-three nanoliters of compounds and controls (neutral control DMSO or positive control bortezomib at final concentration of 2.3 µM) were subsequently transferred by Kalypsys pintool. For primary screens, the MIPE collection was tested at 11-point dilutions (final concentrations range from 0.78 nM to 46 µM) and the NPC collection at 8-point dilutions (final concentrations range from 0.59nM to 46 µM). Compounds tested in follow-up screens were assayed at 11-point dilutions. Cells were incubated for 48 hours, followed by addition of 3 uL of CellTiter-Glo (Promega). After a 15 min incubation at room temperature, samples were analyzed for luminescence intensity using a ViewLux High-throughput CCD imager equipped with clear filters.
In the case of `NS(=O)(=O)OC[C@@H]1C[C@@H](n2ccc3c(N[C@H]4CCc5ccccc54)ncnc32)C[C@H]1O`, the Potency was 93.5 nM (active).

Take `N#Cc1ccc(COC[C@H]2O[C@@H](n3c(NCc4ccc(Cl)c(Cl)c4)nc4c(N)ncnc43)[C@@H](O)[C@@H]2O)cc1`: the Potency was 20900 nM (active).

With `CCCCCN=C(N)NN=Cc1c[nH]c2ccc(OC)cc12`, the Potency is 3720 nM (active).

For the molecule `Cn1c(Nc2ccc(C(F)(F)F)cc2)nc2cc(Oc3ccnc(-c4ncc(C(F)(F)F)[nH]4)c3)ccc21`, the Potency is 187 nM (active).

As to `CCC[C@H]1C[C@H](C(=O)N[C@@H]([C@@H]2O[C@@H](SC)[C@@H](O)[C@@H](O)[C@@H]2O)[C@H](C)Cl)N(C)C1`, the “activity change, negative = cytotoxic” value was 28.8%.

Take `N#CC(=Cc1ccc(O)c(O)c1)C(=O)NCc1ccccc1`: the Potency is 14800 nM (active).

Take `CN1CCc2c(c3ccccc3n2Cc2ccc(C(=O)NO)cc2)C1`: the Potency is 2960 nM (active).

As for `CC(=O)ON=C1C(c2c(O)[nH]c3cc(Br)ccc23)=Nc2ccccc21`, the Potency was 11.8 nM (active).

In the case of `CC(=O)N[C@@H]1[C@H](O[C@@H]2c3ccc(c(Cl)c3)Oc3cc4cc(c3O[C@H]3O[C@H](CO)[C@@H](O)[C@H](O)[C@H]3NC(=O)CCCCCCCC(C)C)Oc3ccc(cc3Cl)C[C@H]3NC(=O)[C@H](N)c5ccc(O)c(c5)Oc5cc(O)cc(c5)[C@H](NC3=O)C(=O)N[C@H]4C(=O)N[C@H]3C(=O)N[C@@H]2C(=O)N[C@@H](C(=O)O)c2cc(O)cc(O[C@H]4O[C@H](CO)[C@@H](O)[C@H](O)[C@H]4O)c2-c2cc3ccc2O)O[C@H](CO)[C@@H](O)[C@@H]1O`, the “activity change, negative = cytotoxic” value was -4.67%.

Consider `COc1ccc(Nc2cc(-c3cnc(N)nc3)nc(N3CCOCC3)n2)cn1`, for which the Potency is 372 nM (active).

Regarding `O=c1c(O)c(-c2ccc(O)c(O)c2)oc2cc(O)ccc12`, the Potency was 20900 nM (active).

Regarding `C=Cc1c(C)c2cc3nc(cc4[nH]c(cc5nc(cc1[nH]2)C(C)=C5CCC(=O)O)c(CCC(=O)OC)c4C)[C@@]1(C)C3=CC=C(C(=O)OC)[C@H]1C(=O)OC`, the Potency was 59 nM (active).

As to `c1cc(N[C@@H]2CCNC2)nc(-c2cnc3ccc(-c4cn[nH]c4)cn23)c1`, the Potency is 4690 nM (active).

Take `CC(=O)OCC(=O)[C@@]12N=C(C)O[C@H]1C[C@H]1[C@@H]3CCC4=CC(=O)C=C[C@]4(C)[C@@H]3[C@@H](O)C[C@@]12C`: the “activity change, negative = cytotoxic” value is 13.5%.

Consider `CC(C)(C)[C@H](NC(=O)c1ccc(N)c(Cl)c1)C(=O)N1CCC[C@@H]1C(=O)N[C@H](C#N)CC(=O)O`, for which the Potency was 235 nM (active).

For `C[C@@H]1CC[C@@]2(OC1)OC1CC3C4CC=C5CC(O)CCC5(C)C4CCC3(C)C1[C@@H]2C` (stereo not given in full), the “activity change, negative = cytotoxic” value was -13.5%.

`COC1=C(OC)C(=O)C(CC=C(C)CCC=C(C)CCC=C(C)CCC=C(C)CCC=C(C)CCC=C(C)CCC=C(C)CCC=C(C)CCC=C(C)CCC=C(C)C)=C(C)C1=O`: the “activity change, negative = cytotoxic” value was -0.436%.

With `CC(C)c1cnn2c(NCc3ccccc3)cc(NCCCCCCN)nc12`, the Potency is 662 nM (active).

As for `O=c1[nH]c(=O)n([C@H]2C[C@@H](O)[C@@H](CO)O2)cc1F`, the Potency was 16600 nM (active).

Consider `CC(C=CC(=O)NO)=C[C@@H](C)C(=O)c1ccc(N(C)C)cc1`, for which the Potency was 264 nM (active).

As for `Cc1onc(-c2ccccc2)c1C(=O)N[C@@H]1C(=O)N2[C@@H](C(=O)O)C(C)(C)S[C@@H]12`, the “activity change, negative = cytotoxic” value is -19.3%.

In the case of `CCC(C(=O)O)C1CCC(C)C(C(C)C(O)C(C)C(=O)C(CC)C2OC3(C=CC(O)[C@@]4(CC[C@](C)(C5CC[C@@](O)(CC)C(C)O5)O4)O3)C(C)CC2C)O1` (stereo not given in full), the Potency was 187 nM (active).

For the molecule `O=C(CCCCCCC(=O)Nc1cccnc1)NO`, the Potency was 2960 nM (active).

As to `C=C1C[C@@]2(O)O[C@@]3(C[C@H]2C(C)C)[C@H](C)CC[C@H]13`, the “activity change, negative = cytotoxic” value was 13.6%.

Consider `COc1ccnc2[nH]cc(C(=O)C(=O)N3CCN(C(=O)c4ccccc4)C[C@@H]3C)c12`, for which the “activity change, negative = cytotoxic” value is 10.3%.

Regarding `CC(C=CC=C(C)C=CC1=C(C)CCCC1(C)C)=CC=CC=C(C)C=CC=C(C)C=CC1=C(C)CCCC1(C)C`, the Potency is 7430 nM (active).

As for `CC(=O)OC[C@@H]1O[C@@H](n2ccc(=O)[nH]c2=O)[C@H](OC(C)=O)[C@H]1OC(C)=O`, the “activity change, negative = cytotoxic” value is -27%.

With `CNC(=O)c1cccc(-c2ccc3c(N4CCOC[C@H]4C)nc(N4CCOC[C@H]4C)nc3n2)c1`, the Potency is 14.8 nM (active).

For the molecule `CCOC(=O)N1CCN([N+]([O-])=NOc2ccc([N+](=O)[O-])cc2[N+](=O)[O-])CC1`, the Potency is 8330 nM (active).

For the molecule `CC(C)NC[C@@H](C(=O)N1CCN(c2ncnc3c2[C@H](C)C[C@H]3O)CC1)c1ccc(Cl)cc1`, the Potency was 132 nM (active).

Consider `COc1cc(C)c(C=CC(C)=CC=CC(C)=CC(=O)O)c(C)c1C`, for which the Potency is 18700 nM (active).

For `Nc1nc2c(c(=O)[nH]1)N(C=O)[C@H](CNc1ccc(C(=O)N[C@@H](CCC(=O)O)C(=O)O)cc1)CN2`, the “activity change, negative = cytotoxic” value is -25.2%.

In the case of `CCN(CC)CCCCNc1ncc2c(n1)N(C)C(=O)N(c1c(Cl)c(OC)cc(OC)c1Cl)C2`, the Potency was 13200 nM (active).

For `COc1cc([C@@H]2c3cc4c(cc3[C@H](O)[C@H]3COC(=O)[C@@H]23)OCO4)cc(OC)c1OC`, the Potency was 74.3 nM (active).

Turning to `NC[C@H]1O[C@H](O[C@H]2[C@@H](O)[C@@H](O[C@H]3O[C@H](CO)[C@@H](O)[C@H](N)[C@@H]3O)[C@H](N)C[C@@H]2N)[C@H](N)C[C@H]1O`, the “activity change, negative = cytotoxic” value is 8.92%.

Turning to `CC[C@]12C=CCN3CC[C@@]4(c5cc([C@@]6(C(=O)OC)C[C@H]7C[C@@H](C(C)(F)F)CN(Cc8c6[nH]c6ccccc86)C7)c(OC)cc5N(C)[C@H]4[C@@](O)(C(=O)OC)[C@H]1OC(C)=O)[C@@H]32`, the Potency is 3 nM (active).

Regarding `O=C(O)C[C@H](O)C[C@H](O)C=Cc1c(C2CC2)nc2ccccc2c1-c1ccc(F)cc1`, the Potency is 4690 nM (active).

For the molecule `COc1ccc(S(=O)(=O)Nc2cc(-c3c(O)ccc4ccccc34)c(O)c3ccccc23)cc1`, the Potency is 3320 nM (active).

For the molecule `O=C(CN1C(=O)C2(CCCC2)NC[C@H]1c1cc(F)cc(F)c1)Nc1ccc2c(c1)C[C@@]1(C2)C(=O)Nc2ncccc21`, the “activity change, negative = cytotoxic” value was 8.62%.

As for `Cc1cnc(NC(=O)Nc2cc(Br)c(C)cc2OC[C@@H]2CNCCO2)cn1`, the Potency was 166 nM (active).

The values are drawn from PubChem BioAssay (NCATS).
